Some of the results follow. Records with an inconclusive call do not appear. Calls of active or inactive are those of the source. Calls come from the whole dose curve; as a rule, active = well fitted inhibition curve with a large enough effect; inconclusive = small, poorly fitted or top-dose-only effect; inactive = flat fitted curve, though single readings scatter.
Target: Histone-lysine N-methyltransferase EHMT2 (Homo sapiens) (UniProt Q96KQ7)
Experiment: qHTS Assay for Inhibitors of Histone Lysine Methyltransferase G9a: Hit Confirmation; note: nearly all actives have a fitted effect of over 65% in size
Details: G9a H3K9 monomethylation, AlphaScreen, 2 h
Source text: Methylated lysines, on the N-terminal tails of histone proteins serve as epigenetic markers to recruit factors that can then modify local chromatin structure to lead to functional consequences. G9a and other members of the SUV39 family of the SET domain-containing superfamily of histone lysine methyltransferases (HMT) have been identified to specifically methylate Lys9 of histone H3 (H3K9). G9a catalyzes the mono- and di-methylation of H3K9 in mammalian euchromatic regions, where the resulting H3K9me2 is indicative of transcriptional repression. […] The inhibition of G9a will result in transcriptional activation and work synergistically with DNA methyltransferase and histone deacetylase inhibitors, to kill cancer cells. This qHTS assay for identification of G9a inhibitors is a chemiluminescence based AlphaScreen (PerkinElmer). Methylation of biotinylated-histone peptide is measured through specific antibody-based detection, in conjunction with streptavidin-coated donor and anti-IgG antibody-coated acceptor beads. The method is particularly well suited for detection of inhibitors acting by the desired histone peptide competitive mechanism and is applicable to testing other HMTs. Although AlphaScreen has significant advantages with its utility in a variety of epigenetic target assays, the primary screening data provided in this deposition should be used with caution due to the prevalence of screening artifacts. An AlphaScreen counterscreen is highly recommended to be run against any putative actives to eliminate non specific artifacts. Alternatively, one can use other AlphaScreen assays in PubChem to filter out promiscuous hits. Quinn et al. A chemiluminescence-based method for identification of histone lysine methyltransferase inhibitors. Mol Biosyst 6(5): 782-8. 2010. PMID: 20567762 [2] Baell,Holloway. New substructure filters for removal of pan assay interference compounds (PAINS) from screening libraries and for their exclusion in bioassays. J Med Chem. 53(7):2719-40. 2010. PMID: 20131845 NIH Chemical Genomics Center [NCGC] NIH Molecular Libraries Probe Production Network [MLPCN] MLPCN Grant: MH084681-02 Assay Submitter (PI): Structural Genomic Consortium - Toronto, Peter Brown
To each well, 2 uL of HMT enzyme (final 20 nM) will be added using a nanoliter dispenser. The G9a- and GLP-inhibitor BIX-01294 will be used as an intraplate control, with a 16-point titration in duplicate. A Kalypsys pin-tool will be employed to transfer 23 nL of library compound solution in DMSO to each well. Following a 15 min incubation of enzyme with compounds at room temperature, 1 uL mixture of b-H3K9 peptide substrate (final 500 nM) and SAM cofactor (final 20 uM) will be added. Reactions are allowed to proceed at room temperature for 2 hours. Methylated b-H3K9 peptide product is detected with 0.5 ug/mL rabbit polyclonal anti-monomethyl histone H3K9 antibody (Abcam Inc., Cambridge, MA) and 20 ug/mL each streptavidin-coated donor and anti-rabbit IgG acceptor AlphaScreen beads. Antibody and beads will be added in a 1 uL dispense, for a final volume of 4 uL, and plates will be incubated protected from the light for 10 min at room temperature. Microplates will then be read on an EnVision multilabel plate reader using the 1,536 plate HTS AlphaScreen aperture (excitation time 80 ms, measurement time 240 ms).
Potency is the fitted concentration of half-maximal effect.

Chain of Histone-lysine N-methyltransferase EHMT2 (Homo sapiens) (Q96KQ7 913-1193 limits assumed): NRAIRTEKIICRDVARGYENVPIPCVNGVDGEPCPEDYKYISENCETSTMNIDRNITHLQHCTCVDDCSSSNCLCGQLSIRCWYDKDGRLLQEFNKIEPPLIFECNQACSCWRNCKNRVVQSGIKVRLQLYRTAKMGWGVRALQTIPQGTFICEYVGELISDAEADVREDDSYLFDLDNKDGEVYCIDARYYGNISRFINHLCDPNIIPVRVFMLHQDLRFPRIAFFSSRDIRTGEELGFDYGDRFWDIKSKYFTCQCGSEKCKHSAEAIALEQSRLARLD

Potency, active:
CCOC(=O)c1c(NC(=O)COc2cc(C)ccc2C(C)C)sc(C)c1C 5.64 µM, COCCCNCC(=O)Nc1sc(C)c(C)c1C(=O)OC 31.6 µM, CCc1ccc(NC2Nc3cc(C)nn3S2)cc1 (stereo unspecified) 1.78 µM, CCOC(=O)N1CCN(C(c2cccnc2)c2ccc3cccnc3c2O)CC1 (stereo unspecified) 0.159 µM, CCOC(=O)c1ccc(NC(=O)CSc2ncccn2)cc1 0.632 µM, CCc1ccc(Nc2ncc3c(n2)CC(c2ccco2)CC3=O)cc1 (stereo unspecified) 31.6 µM, CCOC(=O)N1CCc2c(sc(NCc3cccc(F)c3)c2C(=O)Nc2ccccc2OCC)C1 4.57 µM, CCn1c(SCC(=O)Nc2cccc(F)c2)nnc1-c1cc2cc(Br)ccc2o1 5.01 µM, CCOc1ccc(NC(=O)c2c(NC(=O)Cc3ccccc3)sc3c2CCC(C)C3)cc1 (stereo unspecified) 2.57 µM, Cc1ccccc1C(=O)Nc1ccc(N2CCCCCC2)cc1 2.83 µM, c1ccc(-c2nnc3n2NC(c2ccc4c(c2)OCO4)S3)cc1 (stereo unspecified) 0.178 µM, CCOC(=O)c1ccc(-n2c(CCC(=O)O)ccc2-c2ccccc2)cc1 31.6 µM, CCOc1ccc(NC(=O)c2c(NC(=O)Cc3ccccc3)sc3c2CCCCC3)cc1 4.57 µM, Cc1ccc(-c2cnc(NCc3ccc(C(C)C)cc3)n2C)cc1 31.6 µM, CC(NC(=O)c1ccco1)C(=O)Nc1nc(-c2ccccn2)cs1 (stereo unspecified) 7.96 µM, CCCCNC(=O)CSc1nc2ccc(NC(=O)CSc3nnc(N)s3)cc2s1 1.42 µM

Source: PubChem BioAssay AID588344 (National Center for Advancing Translational Sciences (NCATS), 2011)
